In the supplement of paper PMC13392028:
In all, about 4,100 sequences were measured (“RBNS R-value (6-mer enrichment in protein-bound RNA vs input library)”: median about 0.99, highest 2% from about 1.4 on). The list comes from a sample in which the highest values are over-represented; it also holds similar and randomly drawn sequences.

Test system: PfIESI-1 RRM domain (Plasmodium falciparum ortholog aa 875-1232, GST fusion)
Experiment: RBNS R-value (6-mer enrichment in protein-bound RNA vs input library) (ratio); higher = stronger binding preference; the methods of the paper give 50 / 100 / 500 nM protein instead
Description: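 RNA Bind-n-Seq: recombinant GST-tagged IESI-1 RRM domain was incubated at room temperature with a random 40-nt in vitro transcribed RNA library at 250, 500 or 1000 nM protein. Bound RNA was pulled down on glutathione beads and sequenced. R-value is the enrichment of each 6-mer in the bound RNA relative to the input library. Each 6-mer sits inside the random 40-mer context, not as an isolated oligo. Values are replicate 1 only.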

Sequence	RBNS R-value (protein concentration: 250 nM)	RBNS R-value (protein concentration: 500 nM)	RBNS R-value (protein concentration: 1000 nM)
GCUUGC	1.01	0.943	0.985
AACGUG	0.922	0.984	0.974
CGUGAA	0.992	1.03	1.05
UGACAC	1.39	1.32	1.3
UGAUCC	1.38	1.38	1.26
CGUAAA	0.871	0.956	0.929
ACACCG	1.17	1.12	1.15
GUAGCC	1.03	0.977	1.02
AUUCCA	1.24	1.23	1.22
CGGUCA	0.933	0.898	0.979
AGCAGG	1.02	1.05	1.12
UGAUAG	1.87	2.08	1.65
AUGAGA	1.23	1.31	1.23
UUGACG	1.14	1.1	1.07
UUGACU	1.07	1.06	1.05
AGCGGC	1.05	1.03	1.01
AUUCCG	1.2	1.14	1.16
GUCCUC	0.918	0.874	0.925
ACUUGU	0.921	0.923	0.962
AAUUCA	0.972	1.06	0.981
CGAUGU	1.13	1.16	1.09
GCGGUA	0.985	0.954	1
AAUGAA	0.954	1.1	1.03
GAUUUU	1.78	1.92	1.53
GGUGAC	0.986	0.987	1.01
UAUUCU	0.875	0.813	0.832

Sequence	RBNS R-value (protein concentration: 250 nM)	RBNS R-value (protein concentration: 500 nM)	RBNS R-value (protein concentration: 1000 nM)
GAUACG	1.1	1.13	1.09
CCUGAC	1.14	1.07	1.12
GCUUGU	0.92	0.92	0.939
GCCAUA	0.918	0.859	0.881
UAAUGA	1.05	1.2	1.03
CUCAAC	0.907	0.891	0.925
GCACCG	1.14	1.09	1.14
UGGCUU	1.01	0.984	0.967
CGGGUC	1.03	0.928	1.06
CAUUCC	1.04	0.997	1.05
GGUGAA	0.997	1.06	1.06
UGAUUC	2.44	2.61	1.97
UUUAAG	0.833	0.879	0.837
CCUUGG	1.13	1.03	1.12
CUAACC	0.953	0.903	0.903
GAUGGG	1.47	1.46	1.34
CCGAUG	1.38	1.35	1.29
GAGUGC	1.09	1.01	1.04
GGAUUG	1.02	1.02	1.02
UUUUGC	1.06	1.04	1.02
GCCCGC	1.24	1.09	1.2
CUUUUU	0.934	0.932	0.919
CGAGGC	1.15	1.08	1.17
CCCGGG	1.56	1.3	1.42
CCUUGC	1.16	1.03	1.09
GAUGCG	1.41	1.42	1.31

Sequence	RBNS R-value (protein concentration: 250 nM)	RBNS R-value (protein concentration: 500 nM)	RBNS R-value (protein concentration: 1000 nM)
GUGUCA	0.85	0.872	0.887
AUUCUG	1.19	1.22	1.1
UCUGAC	1.02	0.998	1.05
GAAUAC	0.992	1.04	0.993
CUCUAC	0.858	0.793	0.813
UAUGUC	0.791	0.772	0.81
AUGAUA	1.84	2.08	1.63
CCCGGC	1.27	1.14	1.24
UAUGGC	1.09	1.06	0.988
CAUAUA	0.762	0.733	0.715
AGAUAU	0.955	1.04	0.969
UGGCAU	1.09	1.07	1.06
CCCGAG	1.66	1.29	1.45
GGCACU	1.11	1.03	1.07
CGAUUG	1.28	1.27	1.2
ACCUGC	1.09	1.03	1.07
UUCGUU	0.853	0.817	0.9
UUGAUA	1.72	1.92	1.6
CUGAUC	1.29	1.27	1.2
UGCCCG	1.32	1.16	1.2
CGAUCG	0.905	0.881	0.937
ACACCC	1.53	1.28	1.33
CAUUUA	0.761	0.749	0.752
ACCCGA	1.63	1.36	1.4
ACACCA	1.16	1.1	1.1
GAACUG	1.07	1.11	1.11

Sequence	RBNS R-value (protein concentration: 250 nM)	RBNS R-value (protein concentration: 500 nM)	RBNS R-value (protein concentration: 1000 nM)
GAGAAA	1.41	1.55	1.45
CCGGGA	1.4	1.21	1.27
GAUUGA	1.61	1.69	1.43
GUGUGG	0.869	0.812	0.921
AACCCC	1.11	1.05	1.08
CAAAGA	1.13	1.21	1.2
GCACCU	1.21	1.11	1.13
UGCUAC	0.931	0.87	0.895
GGAUGA	1.23	1.25	1.17
AUUUGA	1.45	1.59	1.34
UCAUAC	0.811	0.758	0.768
GAGAGA	1.26	1.29	1.28
AAUUCU	1.01	1.07	1.06
GUAACA	0.845	0.924	0.87
GAUGCC	1.57	1.46	1.39
GCCGAG	1.23	1.16	1.2
UUCAUC	0.934	0.912	0.924
UGAUCA	1.2	1.26	1.17
GUGAGA	1.02	1.08	1.1
AAACGG	1.06	1.07	1.08
ACUGAU	1.89	2.06	1.65
AGGAUU	1.04	1.06	1.06
AUGUAG	0.952	1.04	0.956
CCAACU	0.966	0.921	0.933
AUUUGG	1.1	1.17	1.06
GACUAA	0.913	0.983	0.945

Sequence	RBNS R-value (protein concentration: 250 nM)	RBNS R-value (protein concentration: 500 nM)	RBNS R-value (protein concentration: 1000 nM)
AAUCAA	0.817	0.94	0.899
GGAUUU	1.03	1.02	1.02
CCUCCC	1.06	0.981	1.04
CGAUUC	1.25	1.25	1.2
CUGAUG	2.47	2.58	1.97
AAUUUU	0.989	1.08	1.03
UCCUUU	0.883	0.825	0.875
AGAAAU	1.09	1.29	1.16
CUGAUA	1.57	1.71	1.43
GAUUGC	1.7	1.68	1.42
CGAUAC	1.04	1.03	1.02
GAUGAC	1.8	1.8	1.51
ACUUAC	0.815	0.767	0.76
UUGAGU	1	1.04	1.02
GAGAAC	1.24	1.31	1.27
ACCCGG	1.44	1.25	1.32
UUGAUC	1.32	1.35	1.22
GAUGAU	2.43	2.58	1.9
CGAGUC	1.09	1.04	1.06
UGAUAA	1.67	1.89	1.54
UGAUUA	2.21	2.58	1.94
AGUAGG	0.965	0.969	1.02
AAAGAU	1.06	1.19	1.11
CUUUGG	0.959	0.914	0.962
